# In PubChem BioAssay:
# Activity calls are given as the source filed them. How the calls were made is not given here.
# Molecular target: Pantothenate synthetase (Mycobacterium tuberculosis (strain ATCC 25618 / H37Rv)) (UniProt P9WIL5)
# Test: Coupled enzyme confirmation of inhibitors against recombinant Mtb PanC (AID 375);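 further: 0% = full reaction with vehicle and 100% = no enzyme background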
# Conditions: coupled enzyme assay; at 10 µM, hits give high values
# Sequence of Pantothenate synthetase (Mycobacterium tuberculosis (strain ATCC 25618 / H37Rv)) (P9WIL5 whole entry, looked up): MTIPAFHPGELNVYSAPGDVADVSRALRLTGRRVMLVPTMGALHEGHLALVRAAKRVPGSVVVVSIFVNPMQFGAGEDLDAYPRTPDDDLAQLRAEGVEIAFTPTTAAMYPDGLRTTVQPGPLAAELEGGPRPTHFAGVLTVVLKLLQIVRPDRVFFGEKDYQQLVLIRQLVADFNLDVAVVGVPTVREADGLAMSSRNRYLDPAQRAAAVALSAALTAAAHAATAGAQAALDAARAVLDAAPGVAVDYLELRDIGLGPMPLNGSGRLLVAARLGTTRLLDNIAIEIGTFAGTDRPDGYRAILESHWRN
row,SMILES,inhibition
1,CCOc1ccc2cc(C#N)c(SCC(=O)N3CCC(C)CC3)nc2c1,10% (inactive)
2,CN1CCN(CC(=O)N2c3ccccc3C(=O)Nc3cccnc32)CC1,4% (inactive)
3,CSc1nc2c(c(=O)n1C)SC(C)C2 (stereo not given),0% (inactive)
4,CCOC(=O)N1CCC(NC(=O)c2ccc3c(c2)sc2nc(-c4cccc(OC)c4)cn23)CC1,0% (inactive)
5,CCOC(=O)CSc1nc2ccccc2n1CC(=O)N1CCN(c2ccccc2)CC1,0% (inactive)
6,Cc1occc1-c1nnc(SCC(=O)NCC2CCCO2)n1C (stereo not given),7% (inactive)
7,CCOC(=O)Nc1c(C(=O)OC)[nH]c2cccc(OC)c12,0% (inactive)
8,Cn1ncc2c(Nc3ccccc3Br)ncnc21,0% (inactive)
9,CCCCn1c(SCc2ccc(Cl)cc2)nc2c1c(=O)[nH]c(=O)n2C,6% (inactive)
10,CCOC(=O)c1ccc(NC(=O)CCc2nc(-c3ccc(C)cc3)no2)cc1,0% (inactive)
11,Cc1nnc(SCCn2c(N3CCC(Cc4ccccc4)CC3)nc3c2c(=O)[nH]c(=O)n3C)s1,2% (inactive)
12,Cc1nnc(NS(=O)(=O)c2ccc(N)cc2)s1,0% (inactive)
13,Cc1ccnc(NC(=O)C2CCCN(S(=O)(=O)c3cnc[nH]3)C2)c1 (stereo not given),0% (inactive)
14,ON1C2CCCCC2N(O)C1c1c(F)c(F)c(F)c(F)c1F (stereo not given),7% (inactive)
15,C=CCNC(=O)C1CC(=O)N(c2ccc(OCC(=O)Nc3ccc(OC)cc3)cc2)C1 (stereo not given),0% (inactive)
16,Cn1c(C(=O)Nc2ccc3c(c2)OCO3)cc2c(=O)n(C)c3ccccc3c21,0% (inactive)
17,COc1cc2c(cc1OC)C(c1cc(OC)c(OC)c(OC)c1)NCC2 (stereo not given),0% (inactive)
18,CC1CC(C)CN(Cc2nc3c(c(=O)n(C)c(=O)n3C)n2Cc2ccccc2Cl)C1 (stereo not given),0% (inactive)
19,CC(C)CN(CC(C)C)C(=O)CS(=O)(=O)Cc1ccccc1,0% (inactive)
20,Cc1ccc2nc(CSc3nnc(-c4ccco4)n3-c3ccccc3)cc(=O)n2c1,4% (inactive)

row,SMILES,inhibition
1,c1cnn(-c2cc(N3CCOCC3)ncn2)c1,0% (inactive)
2,O=C(C1CCCCC1)N1CC(=O)N2CCc3ccccc3C2C1 (stereo not given),3% (inactive)
3,COc1ccc(S(=O)(=O)Nc2ccc(Cl)cn2)c(C)c1C,1% (inactive)
4,Cc1c(Cc2ccccc2)sc(N)c1C(N)=O,0% (inactive)
5,O=C(NS(=O)(=O)c1ccc(NC(=O)C2CCCO2)cc1)c1ccccc1 (stereo not given),0% (inactive)
6,CC(C)CN1C(=O)c2ccc(C(=O)Nc3nccs3)cc2C1=O,0% (inactive)
7,CCCC(=O)Nc1ccc(NC(=O)C2CC2)cn1,2% (inactive)
8,CCN(CC)CCOC(=O)c1ccc(NC(=O)COc2cc(=O)n(CC)c3ccccc23)cc1,2% (inactive)
9,C/C=C/Cn1c(Br)nc2c1c(=O)[nH]c(=O)n2C,0% (inactive)
10,COc1ccc(Cl)cc1NC(=O)CCN1CCN(c2ccccc2C)CC1,0% (inactive)
11,Cc1c(NC(=O)c2noc3c2CCc2ccccc2-3)c(=O)n(-c2ccccc2)n1C,0% (inactive)
12,COc1ccc(-c2nnc(-c3cccs3)o2)cc1OC,0% (inactive)
13,CCc1nnc(NC(=O)NCN2C(=O)C3C4C=CC(C4)C3C2=O)s1 (stereo not given),0% (inactive)
14,CC(C)OC(=O)CSc1nnc(-c2ccc(O)cc2)n1Cc1ccccc1,0% (inactive)
15,COCC(C)NC(=O)CCS(=O)(=O)c1nc(-c2ccc(OC)cc2)cc(C(F)(F)F)n1 (stereo not given),0% (inactive)
16,COc1ccc(Cn2nnnc2C(c2ccccn2)N2CCN(c3cc(Cl)ccc3C)CC2)cc1 (stereo not given),0% (inactive)
17,O=C(CN1CCN(Cc2ccc(F)cc2Cl)C1=O)NCCCN1CCOCC1,0% (inactive)
18,CC1CCN(c2oc(-c3cccc4ccccc34)nc2C#N)CC1,0% (inactive)
19,COc1ccc(/C(O)=C2\C(=O)C(=O)N(c3cc(C)on3)C2c2ccccc2OC)cc1 (stereo not given),0% (inactive)
20,Cc1ccc(Nc2nc(N)nc(CN3CCN(Cc4ccc5c(c4)OCO5)CC3)n2)cc1,0% (inactive)
